Common to all, as to experiment: NCI-60 one-dose screen, 48 h (100 = growth as untreated, 0 = no growth, -100 = all killed)
Holding throughout (conditions): 10 µM unless noted

Assay [1] relates to NCI-H226 lung.
Assay [2] deals with NCI-H322M lung.
Assay [3] has as its system HOP-62 NSCLC.
Assay [4] deals with NCI-H460 lung.
Assay [5] relates to HOP-92 NSCLC.
Assay [6] concerns NCI-H522 lung.
The subject of assay [7] is A549/ATCC NSCLC.
For assay [8], the system named is 786-0 renal.
Assay [9] has as its system COLO 205 colon.
Assay [10] has as its system DU-145 prostate.
Assay [11] deals with K-562 leukemia.
Assay [12] deals with MALME-3M melanoma.
The test system of assay [13] is MDA-MB-231 breast.
The subject of assay [14] is RXF 393 renal.
In assay [15] the test system is SF-268 CNS.
The test system of assay [16] is SF-295 CNS.
For assay [17], the system named is SF-539 CNS.
Assay [18] concerns UACC-257 melanoma.
In assay [19] the test system is M14 melanoma.
The subject of assay [20] is HCT-15 colon.

The values below come from PubChem BioAssay (NCI).

The panel holds about 83,000 compounds, 20% with a hit somewhere; the sample as a whole holds those more often.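 The test compound was applied at a single concentration to cells in 96-well plates for 48 hours, and percent growth was recorded.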 Values without a mark were called inactive. Calls of active or inactive are those of the source. Rule for the calls: active = growth percent below 10; inactive = the rest.

On to `COc1cc(/C=C/C(=O)c2ccccc2)ccc1Oc1nc(NCCO)nc(N2CCOCC2)n1`, for which the growth is 107% in assay [1]; 99.3% in assay [2]; 90.1% in assay [3]; 110% in assay [4]; 90.9% in assay [5]; 99.3% in assay [6]. The growth is 98.8% in assay [7]; 105% in [8]; 116% in assay [9]; 104% in assay [10]; 22.9% in assay [11]; 93.7% in [12]. The growth is 97.1% in assay [13]; 105% in assay [14]; 103% in assay [15]; 99.7% in [16]; 94.2% in [17]; 95.4% in assay [18]. Besides, the figures for the growth in assay [19] and in assay [20] were 99.3% and 90.9%, respectively.

Turning to `O=C(CSc1nc2sc3c(c2c(=O)n1-c1ccc(Cl)cc1)CCCC3)NNC(=O)Nc1cccc(C(F)(F)F)c1`, the growth in [1] was 32.6%; in [2], 49.4%; in assay [3] it was 37.9%; in assay [4] it was 5.83% (active); in [5], -14.1% (active); in [6], 23.1%. In addition, the growth in assay [7] is 24%; in assay [8], 30.3%; in [9], 27%; in [10], 18.2%; in [11] it was 13.1%; in assay [12] it was 29.8%. The growth in [13] is 59%; in assay [14] it was 81.7%; in assay [15] it was 40.8%; in assay [16], 6.43% (active); in assay [17] it was 51.1%; in assay [18], 35.3%. Further, the growth in assay [19] is 32.1%; in assay [20], 12.9%.

Consider `CCCC(=O)NC(c1ccc2c(c1)OC(F)(F)O2)c1cc(C)c2cccnc2c1O` (stereo not given), for which the growth is 10.8% in assay [1]; 34.2% in assay [2]; 15.9% in assay [3]; -4.44% (active) in assay [4]; 33.5% in assay [5]; 18.2% in assay [6]. Also, the growth in assay [7] was 16.5%; in [8], 0.74% (active); in assay [9], 21.1%; in assay [10], 26%; in assay [11], 15.9%; in [12], 14.4%. Also, the growth was 34.8% in [13]; 55.4% in assay [14]; 18.7% in assay [15]; 20.9% in [16]; 8.69% (active) in assay [17]; 3.17% (active) in [18]. The figures for the growth in assay [19] and in assay [20] were -11.5% (active) and 39.3%, respectively.

Turning to `COc1cccc(OC)c1-c1nnn(C)c1C(=S)N1CCN(c2ccc([N+](=O)[O-])cc2Cl)CC1`, the growth is 88.6% in assay [1]; 82.6% in assay [2]; 106% in assay [3]; 101% in assay [4]; 80.3% in assay [5]; 93.6% in assay [6]. Further, the growth in assay [7] was 92.9%; in assay [8], 92.1%; in [9], 107%; in assay [10], 100%; in [11], 91.5%; in [12], 89.2%. In addition, the growth is 90.5% in assay [13]; 82.4% in [14]; 98.9% in [15]; 89.9% in assay [16]; 95.8% in [17]; 108% in [18]. Besides, the results for the growth in assay [19] and in assay [20] were 97% and 89.6%, respectively.

Regarding `COc1ccc(COc2ccc(/C=C3/C(=O)Nc4cc(Cl)ccc43)cc2)cc1`, the growth in [1] is 89.4%; in assay [2] it was 87.7%; in assay [3], 95.4%; in [4] it was 98.2%; in assay [5], 93.1%; in assay [6] it was 92%. Further, the growth in [7] was 98.7%; in assay [8] it was 110%; in [9] it was 101%; in [10], 98.2%; in assay [11], 113%; in [12], 86.6%. Besides, the growth in assay [13] is 91.2%; in [14], 105%; in assay [15] it was 99.5%; in [16], 101%; in assay [17], 85.8%; in assay [18], 106%. The growth in assay [19] is 97.7%; in [20], 104%.

As for `COC1CCN(Cc2ccc3c(NNC(=O)c4cnccn4)nc4cc(F)ccc4n23)C1` (stereo not given), the growth was 28.9% in assay [1]; 30.8% in [2]; 30.4% in assay [3]; 6.39% (active) in [4]; 40.4% in assay [5]; 7.95% (active) in [6]. The growth was 18.9% in assay [7]; 12.7% in [8]; 12.5% in assay [9]; 34.8% in assay [10]; 12% in assay [11]; 48.6% in assay [12]. Moreover, the growth in assay [13] was 19.8%; in [14] it was 37.9%; in assay [15], 35.8%; in assay [16] it was 21.4%; in assay [17] it was 4.26% (active); in [18], -3.02% (active). In addition, the growth in assay [19] was 3.22% (active); in assay [20], 28.7%.

For the molecule `OC1CCc2c(-c3ccc4ncnc(N5CCc6cc(F)c(Cl)cc65)c4c3)cncc21` (stereo not given), the growth was 56.7% in assay [1]; 15% in assay [2]; 63.7% in assay [3]; 50.7% in assay [4]; 23.1% in assay [5]; 40.1% in [6]. The growth in [7] is 50.3%; in assay [8], 43.7%; in assay [9] it was 82.3%; in [10], 35.8%; in assay [11] it was 60.9%; in assay [12], 64.5%. Also, the growth in [13] was 40.2%; in assay [14], 8.06% (active); in [15], 43.3%; in [16] it was 54%; in assay [17], 53.7%; in assay [18], 89.4%. Moreover, the growth was 74.4% in assay [19] and 41.1% in assay [20].

Regarding `COc1ccc(-n2c(SCC(=O)Nc3ccc(-c4nc5ccccc5[nH]4)cc3)nc3ccccc3c2=O)cc1`, the growth is 48.5% in [1]; 51.9% in [2]; 89.4% in [3]; -55.9% (active) in [4]; -33.3% (active) in assay [5]; -32.9% (active) in [6]. Moreover, the growth was -24.4% (active) in assay [7]; -95.4% (active) in [8]; 77.5% in [9]; 6.71% (active) in assay [10]; 5.98% (active) in assay [11]; -57.3% (active) in [12]. Besides, the growth in [13] is 29%; in [14], -39.1% (active); in [15] it was 42.6%; in assay [16] it was 16.2%; in assay [17] it was -77.3% (active); in [18] it was 45.3%. Besides, the growth in assay [19] is -26.7% (active); in assay [20], -11% (active).
